Active and inactive are the calls of the source.
Legend:
[1] = anti-His antibody binders, primary screen, artefact control for SMM control protein annotation, biochemical, small-molecule microarray, 635 nm fluorescence (AID 1128); settings: anti-His Alexa647 antibody binding, higher = more signal;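 further: score merges feature fluorescence with signal-to-noise for each printed compound spot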
[2] = test system: Human papillomavirus type 1a E7 protein (residues 1-88); experiment: HPV1a E7 small-molecule binders, primary screen, biochemical, small-molecule microarray, residues 1-88, 635 nm (AID 1129); settings: small-molecule microarray binding, fluorescence 635 nm; higher = more signal
[3] = target: Focal adhesion kinase 1 (Homo sapiens) (UniProt Q05397); experiment: small-molecule microarray binders of FAK, primary screen, biochemical, 635/667 nm fluorescence, BSA, DTT (AID 1130); settings: PTK2 binding, 635 nm fluorescence, higher = more signal;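 further: composite of spot emission at 667 nm and signal to noise over triplicate slides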
[4] = test system: Fibrinogen (Alexa647-labelled); experiment: fibrinogen binders on compound microarrays, profiling panel, artefact control for SMM control-protein annotation, biochemical, small-molecule microarray, 635/667 nm fluorescence (AID 1131); settings: fibrinogen-A647 binding fluorescence, higher = more signal;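 further: z-score merges 667 nm fluorescence with per-spot signal-to-noise over triplicate slides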
[5] = target: Follistatin (Homo sapiens) (UniProt P19883); experiment: follistatin binders on small-molecule microarrays, primary screen, biochemical, small-molecule microarray, 635/667 nm fluorescence (AID 1132); settings: FST binding, 635 nm fluorescence, higher = more signal
[6] = target: Fibroblast growth factor 2 (Homo sapiens) (UniProt P09038); experiment: FGF2 binders on small-molecule microarrays, primary screen, biochemical, small-molecule microarray, 635/667 nm fluorescence (AID 1133); settings: small-molecule microarray binding, FGF2, fluorescence 635/667; higher = more signal
[7] = mitochondrial membrane potential change in A549 cells, profiling panel, cell-based, JC-1 fluorescence, basal, 24 h, 100 nL (AID 1138); settings: higher = more signal;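 further: A549 lung adenocarcinoma cells under basal conditions with no added stimulus; test concentration not given here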
Lefty1 = Lefty1 binders on small-molecule microarrays, primary screen, biochemical, small-molecule microarray, 635/667 nm fluorescence (AID 1139); settings: small-molecule microarray binding, fluorescence 635/667; higher = more signal
[8] = test system: wheat germ agglutinin (Triticum aestivum), Alexa647-labelled; experiment: wheat germ agglutinin binders on compound microarrays, profiling panel, artefact control for SMM control-protein annotation, biochemical, small-molecule microarray, 635/667 nm fluorescence (AID 1140); settings: WGA-A647 binding, 635 nm fluorescence, higher = more signal;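 further: score merges 667 nm feature emission with signal to noise over triplicate slides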
[9] = target: Luciferin 4-monooxygenase (Photinus pyralis) (UniProt P08659); experiment: firefly luciferase enzyme inhibitors, primary screen, biochemical, luminescence, purified enzyme, 2006 set (AID 1141); settings: SteadyGlo luminescence, 30 min, higher = more signal, called active from +8 up or from −8 down;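 further: cell-free assay with purified firefly luciferase at 100 ng per well in PBS; test concentration not given here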
Luciferin 4-monooxygenase (Photinus pyralis), sequence (P08659 whole entry, looked up): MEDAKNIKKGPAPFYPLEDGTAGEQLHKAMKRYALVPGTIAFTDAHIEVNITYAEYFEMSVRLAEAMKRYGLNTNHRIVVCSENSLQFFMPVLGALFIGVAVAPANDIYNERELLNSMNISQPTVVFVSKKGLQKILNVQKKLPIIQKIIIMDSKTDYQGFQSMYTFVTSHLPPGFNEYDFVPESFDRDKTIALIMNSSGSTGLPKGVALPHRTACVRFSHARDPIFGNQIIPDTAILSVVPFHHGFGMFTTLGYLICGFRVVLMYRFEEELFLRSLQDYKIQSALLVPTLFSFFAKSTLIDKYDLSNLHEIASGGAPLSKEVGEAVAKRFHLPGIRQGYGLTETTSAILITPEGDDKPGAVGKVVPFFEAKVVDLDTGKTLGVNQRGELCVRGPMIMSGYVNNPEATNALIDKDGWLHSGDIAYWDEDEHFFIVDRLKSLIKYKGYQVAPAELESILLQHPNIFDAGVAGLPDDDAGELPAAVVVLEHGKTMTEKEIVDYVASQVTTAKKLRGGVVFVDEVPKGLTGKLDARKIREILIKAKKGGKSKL

Fibroblast growth factor 2 (Homo sapiens), sequence (P09038 whole entry, looked up): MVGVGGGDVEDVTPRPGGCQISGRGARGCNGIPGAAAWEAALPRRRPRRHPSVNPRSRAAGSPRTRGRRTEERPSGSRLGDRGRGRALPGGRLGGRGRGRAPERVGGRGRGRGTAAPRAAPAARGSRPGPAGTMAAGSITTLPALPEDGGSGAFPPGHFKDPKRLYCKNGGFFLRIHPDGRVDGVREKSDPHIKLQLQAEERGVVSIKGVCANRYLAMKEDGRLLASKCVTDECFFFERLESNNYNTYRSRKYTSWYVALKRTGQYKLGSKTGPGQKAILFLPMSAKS
Focal adhesion kinase 1 (Homo sapiens), sequence (Q05397 whole entry, looked up): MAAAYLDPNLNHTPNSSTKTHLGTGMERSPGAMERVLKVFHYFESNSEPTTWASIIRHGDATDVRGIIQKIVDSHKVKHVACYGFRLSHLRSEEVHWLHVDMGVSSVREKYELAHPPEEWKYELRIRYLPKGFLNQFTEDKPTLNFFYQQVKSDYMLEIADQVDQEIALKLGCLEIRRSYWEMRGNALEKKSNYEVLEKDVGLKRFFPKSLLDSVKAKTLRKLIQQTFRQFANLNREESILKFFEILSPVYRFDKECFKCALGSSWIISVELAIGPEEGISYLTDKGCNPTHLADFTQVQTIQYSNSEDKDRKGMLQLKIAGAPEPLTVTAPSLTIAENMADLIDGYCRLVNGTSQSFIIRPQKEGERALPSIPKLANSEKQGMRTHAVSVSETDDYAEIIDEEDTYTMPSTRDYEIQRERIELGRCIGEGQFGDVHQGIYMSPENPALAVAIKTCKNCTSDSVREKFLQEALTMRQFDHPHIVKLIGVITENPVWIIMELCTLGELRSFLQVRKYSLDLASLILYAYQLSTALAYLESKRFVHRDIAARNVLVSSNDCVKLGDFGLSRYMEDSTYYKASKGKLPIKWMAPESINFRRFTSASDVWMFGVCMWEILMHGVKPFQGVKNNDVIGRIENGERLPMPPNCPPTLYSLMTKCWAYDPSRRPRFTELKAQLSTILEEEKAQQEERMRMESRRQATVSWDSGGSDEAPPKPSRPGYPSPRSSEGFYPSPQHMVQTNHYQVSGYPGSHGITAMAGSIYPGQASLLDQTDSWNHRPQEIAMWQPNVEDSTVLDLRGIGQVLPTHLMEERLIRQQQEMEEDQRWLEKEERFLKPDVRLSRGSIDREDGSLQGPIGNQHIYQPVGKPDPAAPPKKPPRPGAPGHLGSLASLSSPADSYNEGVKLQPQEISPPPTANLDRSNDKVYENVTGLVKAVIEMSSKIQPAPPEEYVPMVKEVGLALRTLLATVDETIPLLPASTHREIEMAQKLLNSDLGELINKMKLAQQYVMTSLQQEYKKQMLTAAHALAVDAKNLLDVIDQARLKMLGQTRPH
Follistatin (Homo sapiens), sequence (P19883 whole entry, looked up): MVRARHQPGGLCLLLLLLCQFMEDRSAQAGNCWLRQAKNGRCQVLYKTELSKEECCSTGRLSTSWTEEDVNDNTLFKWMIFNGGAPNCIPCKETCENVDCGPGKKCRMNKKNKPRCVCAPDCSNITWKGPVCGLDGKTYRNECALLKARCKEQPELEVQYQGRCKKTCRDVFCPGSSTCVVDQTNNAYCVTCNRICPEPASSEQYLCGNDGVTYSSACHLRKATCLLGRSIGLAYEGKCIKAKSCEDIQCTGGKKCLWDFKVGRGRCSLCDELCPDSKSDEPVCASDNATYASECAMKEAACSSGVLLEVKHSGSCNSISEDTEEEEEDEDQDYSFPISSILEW

| SMILES | composite z-score [1] | composite z-score [2] | composite z-score [3] | composite z-score [4] | composite z-score [5] | composite z-score [6] | z-score [7] | composite z-score (Lefty1) | composite z-score [8] | z-score [9] |
| --- | --- | --- | --- | --- | --- | --- | --- | --- | --- | --- |
| CCCCC(CC)C(O)C1C=CC2C(=O)N(C)C(=O)C2N1Nc1ccccc1 (stereo not given) | 1.51 | 1.21 | 0.592 | 0.852 | 0.22 | -0.364 | 0.665 | -0.118 | 0.795 | 0.546 (inactive) |
| COCCOC(=O)N1C(=O)[C@@]2(c3ccccc31)[C@H](C(=O)NC[C@H](O)c1ccccc1)[C@H]1C(=O)O[C@H](c3ccccc3)[C@H](c3ccccc3)N1[C@@H]2c1ccc(O)cc1 | 1.43 | 1.26 | 0.818 | 0.965 | 1.34 | 1.61 | -1.17 | 1.23 | 0.648 | 0.883 (inactive) |
| O=C(O)[C@@H]1C[C@@H]2C(=O)N3CCC[C@H]3C(=O)N2[C@@H]1c1ccc(O)cc1 | 2.3 | 0.258 | 0.251 | -0.0516 | 1.42 | 1.07 | -0.269 | 0.824 | 0.0465 | -0.985 (inactive) |
| C=CC[C@@H](OC(=O)Nc1ccc(OC)cc1)c1ccc(O)c(F)c1 | 0.0579 | -0.0596 | 0.676 | -0.699 | 0.0619 | -0.448 | -1.71 | -0.201 | -0.733 | -4.17 (inactive) |
| O=C1OCCC=C[C@H]2OC34C=CCN(c5ccc6ccccc6c5)C(=O)[C@H]3N(CCCO)C(=O)[C@@H]4C12 (stereo not given in full) | -0.581 | -2.27 | -0.459 | -0.51 | -1.25 | -2.33 | -0.446 | -1.81 | -1.29 | -0.244 (inactive) |
| CC(C)(C)OC(=O)COc1cccc(C(=O)CCN2CCOCC2)c1 | -0.413 | 0.355 | -0.272 | 0.226 | -0.35 | -0.284 | 0.583 | -0.57 | -0.0945 | -2.13 (inactive) |
| O=C(Cc1ccccc1)[C@H]1C2C=CCCC(c3ccccc3)=C2CN1Cc1ccccc1 (stereo not given in full) | -0.162 | -0.304 | -0.241 | -0.0983 | 0.436 | 0.869 | 1.77 | -0.519 | -0.394 | -1.06 (inactive) |
| CC(C)c1ccc(NN2C(C(O)c3ccc(C#N)cc3)C=CC3C(=O)N(c4ccccc4)C(=O)C32)cc1 (stereo not given) | 0.433 | 1.21 | 1.97 | 1.04 | 1.01 | -0.14 | -0.131 | -0.278 | 0.949 | -0.973 (inactive) |
| [N-]=[N+]=Nc1ccccc1C[C@@]1(C(=O)N2CCOCC2)N=C(c2ccc(OCCCO)cc2)O[C@@H]1c1ccccc1 | 1.19 | 1.19 | 0.625 | 0.986 | 1.32 | 1.35 | 1.08 | 0.3 | 0.313 | -2.43 (inactive) |
| COc1ccc([Si](C)(C)[C@@H]2[C@@H](CC(=O)N(CCO)Cc3ccccc3)O[C@]3(C(=O)N(Cc4cccc(N5CCCCC5=O)c4)c4ccccc43)[C@H]2C)cc1 | 0.112 | 0.869 | 0.518 | -0.451 | 1.15 | 0.361 | -0.171 | 1.46 | 0.349 | 0.151 (inactive) |
| CC(C)N1C(=O)C[C@@](C(=O)O)(c2ccc([N+](=O)[O-])cc2)[C@H]1c1ccc(CO)cc1 | 0.0886 | -0.619 | -0.0404 | -1.14 | -0.82 | -0.798 | 0.993 | -1.12 | -0.76 | -1.03 (inactive) |
| CC(C)N1C(=O)C[C@@](C(=O)NC2CC2)(c2ccc([N+](=O)[O-])cc2)[C@H]1c1ccc(CO)cc1 | 1.7 | -0.0823 | 0.403 | -0.793 | 0.323 | 0.362 | -0.544 | -1.11 | -0.545 | -0.254 (inactive) |
| O=C1C2C=CC(C(O)C3CC=CCC3)N(Nc3ccccc3)C2C(=O)N1c1ccccc1 (stereo not given) | 0.41 | 1.21 | 1.17 | 0.944 | 1.27 | 0.119 | -1.15 | 0.135 | 0.458 | -0.313 (inactive) |
| CC(C)[Si](C#CCCCC#N)(O[C@H](c1ccccc1)c1cn(Cc2ccccc2)nn1)C(C)C | 1.01 | 0.694 | -0.359 | 0.534 | 0.793 | 0.725 | 0.408 | 0.809 | 0.235 | -0.254 (inactive) |
| CCOC(=O)C[C@H]1[C@H](OC(=O)Cc2ccc3c(c2)OCO3)[C@@H](NC(=O)c2ccc3ccccc3n2)c2cc(OCCCO)ccc2N1C(=O)c1ccccc1 | -0.0867 | 0.381 | -0.0076 | 0.364 | 0.803 | 0.902 | 2.23 | 0.755 | 0.326 | -0.992 (inactive) |
| [N-]=[N+]=Nc1ccccc1[C@@H]1OC(c2ccc(OCCCO)cc2)=N[C@]1(Cc1ccccc1)C(=O)O | 1.87 | 1.21 | 0.854 | 0.803 | 1.31 | 0.32 | 0.506 | -0.028 | 1.09 | -9.46 (active) |
| CC(C)C(O)C1C=CC2C(=O)N(c3ccccc3)C(=O)C2N1Nc1ccccc1 (stereo not given) | 0.331 | 1.29 | 0.463 | 1.05 | 0.986 | -0.11 | 0.0126 | 0.63 | 1.14 | 0.172 (inactive) |
| CCCC[C@@H](O)C1=C(COC)C[C@H]2C(=O)N(C)C(=O)[C@H]2[C@H]1CO | 0.217 | -0.165 | -0.185 | 0.171 | 0.504 | 0.201 | -0.278 | 1.14 | -0.11 | 0.0646 (inactive) |
| Cc1ccc(F)cc1S(=O)(=O)N[C@@H]1CCN(Cc2ccc(Br)cc2)C1 | -0.325 | -0.464 | -0.408 | 0.79 | 0.639 | 0.677 | 1.47 | 0.983 | 0.124 | -0.457 (inactive) |
| CC(=O)NCCCC[C@@H]1NC(=O)[C@@H]2C[C@H](C(=O)NCCCCCN)[C@H](c3ccc(O)cc3)N2C1=O | 0.367 | 1.19 | 0.445 | 0.671 | 1.33 | 1.24 | -0.664 | 1.58 | 0.283 | -0.399 (inactive) |
| CCN(CC)c1ccc(N2CC=CC34O[C@@H]5/C=C\CCCOC(=O)C5[C@H]3C(=O)N(C(C)CO)[C@@H]4C2=O)cc1 (stereo not given in full) | -0.556 | -0.107 | -0.294 | -0.158 | 0.077 | 0.305 | 1.18 | -0.0464 | -0.0344 | -1.38 (inactive) |
| CCCCC(=C=CC[C@H](O)c1ccc(OCCO)cc1)CCO | -0.582 | 0.0547 | 0.0832 | -1.64 | -0.232 | -0.674 | 0.25 | 0.282 | 0.717 | -0.98 (inactive) |
| CCOC(=O)C[C@H]1[C@H](OC(=O)c2ccccc2-c2ccccc2)[C@@H](NC(=O)c2ccc3ccccc3n2)c2cc(OCCCO)ccc2N1C(=O)Cc1ccc(OC)cc1 | -0.186 | 0.511 | 0.0434 | 0.47 | 0.248 | 0.268 | 0.397 | 0.577 | 0.509 | 0.43 (inactive) |
| COc1cc(C(O)C2C=CC3C(=O)N(C)C(=O)C3N2Nc2ccccc2)cc(OC)c1OC (stereo not given) | 2.78 | 1.23 | 1.05 | 1 | 0.568 | -0.397 | 0.29 | -0.714 | 1.14 | -1.36 (inactive) |
| O=c1cccc(-c2ccc([N+](=O)[O-])cc2)o1 | 0.504 | 0.963 | 0.21 | -0.301 | 1.28 | 1.05 | -0.233 | 1.4 | 0.301 | 1.68 (inactive) |
| CN(C)c1ccc(C(O)C2C=CC3C(=O)NC(=O)C3N2Nc2ccccn2)cc1 (stereo not given) | 0.909 | 0.683 | 0.304 | 0.309 | 1.32 | 0.417 | 0.229 | 0.783 | 0.423 | -0.866 (inactive) |
| CCOC(=O)C1=C[C@@H](C(C)C)N(S(=O)(=O)c2ccc(C)cc2)[C@H]1c1ccc(C(F)(F)F)cc1 | 0.922 | 1.22 | 0.224 | 0.975 | 0.929 | 0.604 | 2.67 | 0.895 | 0.909 | 0.612 (inactive) |

From PubChem BioAssay
